# According to PubChem BioAssay AID2291 (The Scripps Research Institute Molecular Screening Center, 2010):
# Hit rate of the full screen: of about 16,000 compounds, about 75 (0.5%) were called active. Cut-off read from the data, not from the text of the source: active = inhibition above about 30%; inactive = the rest. What follows is part of a selection rich in actives, with near analogues and random picks from the rest.
# Molecular target: Protein phosphatase methylesterase 1 (Homo sapiens) (UniProt Q9Y570)
# Assay: Maybridge compound blocking human PME-1 (AID 2291)
# Details: recombinant PME-1, FP-Rh probe fluorescence polarization; at 9 µM; stronger effect = higher value
# Sequence of Protein phosphatase methylesterase 1 (Homo sapiens) (Q9Y570 whole entry, looked up): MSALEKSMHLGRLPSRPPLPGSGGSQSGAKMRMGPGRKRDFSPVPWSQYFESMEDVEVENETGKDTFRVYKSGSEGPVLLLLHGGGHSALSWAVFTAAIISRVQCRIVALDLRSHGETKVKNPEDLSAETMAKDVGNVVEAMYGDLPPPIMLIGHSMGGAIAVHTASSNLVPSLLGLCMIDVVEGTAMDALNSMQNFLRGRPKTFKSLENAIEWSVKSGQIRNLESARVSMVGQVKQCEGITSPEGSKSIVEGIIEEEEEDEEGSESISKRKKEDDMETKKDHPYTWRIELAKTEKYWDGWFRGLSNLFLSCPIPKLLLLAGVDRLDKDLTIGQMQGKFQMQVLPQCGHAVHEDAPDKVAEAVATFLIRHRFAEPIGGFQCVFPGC
row,SMILES,inhibition
1,N#CCSc1ccc2ccccc2c1,3.36% (inactive)
2,CSc1ccc(C(F)(F)F)cc1NC(=S)Nc1ccccc1,0.0132% (inactive)
3,O=c1[nH]c2ccccc2c(=O)n1CCSc1ccc(Cl)cc1,-0.818% (inactive)
4,CCCC1NC(=O)NC(C)=C1C(=O)OCC (configuration not stated),-4.5% (inactive)
5,Cc1ccc(S(=O)(=O)NC(=O)NCCSCc2ccco2)cc1,5.18% (inactive)
6,CC1CN=C(N(Cc2cccnc2)C(=O)Nc2ccc(Cl)c(Cl)c2)S1 (configuration not stated),-62.8% (inactive)
7,CCCCc1ccc(-n2c(-c3ccc(F)cc3)coc2=O)cc1,2.07% (inactive)
8,O=C1c2cc(S(=O)(=O)Oc3ccccc3)ccc2-c2ccc(S(=O)(=O)Oc3ccccc3)cc21,5.56% (inactive)
9,OC1(C#Cc2ccccc2)CCN(Cc2ccccc2)CC1,4.15% (inactive)
10,N#Cc1cn(C2CCCCC2)c(=O)[nH]c1=O,6.75% (inactive)
11,Cn1c(=O)c(/C(N)=N/OC(=O)c2ccccc2Cl)cn(-c2ccccc2)c1=O,-0.69% (inactive)
12,COc1ccc(CCN=C(C)c2cc(Cl)cc(Cl)c2O)cc1OC,0.059% (inactive)
13,Cc1cc(C)n(/N=c2\sc(-c3ccccc3)cn2C2CC3C=CC2C3)c(=O)c1C#N (configuration not stated),1.38% (inactive)
14,O=[N+]([O-])c1ccc(N2CCC2)cc1,0.196% (inactive)
15,CC1=CC(=O)C(CCC2=CC(=O)C(C)=CC2=O)=CC1=O,-5.46% (inactive)
16,COc1ccc(-c2nnc(SCC(O)C(F)(F)F)n2-c2cccc(OC)c2)cc1 (configuration not stated),1.14% (inactive)
17,NC(=O)c1c(C(F)(F)F)cc(C(F)(F)F)cc1C(F)(F)F,-0.0338% (inactive)
18,NC(=O)c1ccc(-c2csnn2)cc1,4.57% (inactive)
19,Cc1nc(-c2nnc(SCC(=O)c3ccc(F)cc3)n2C)cs1,3.93% (inactive)
20,C/C(=N\NC(N)=S)c1csc(-c2ccccc2)n1,4.41% (inactive)
21,NC(CC(=O)O)c1ccccc1 (configuration not stated),6.22% (inactive)
22,O=S(=O)(c1ccccc1)c1cc(C(F)(F)F)cc(C(F)(F)F)c1,-0.142% (inactive)
23,CC1(NC(=O)OCc2ccccc2)CC1NC(=O)OCc1ccccc1 (configuration not stated),-1.61% (inactive)
24,COC(=O)c1ccccc1-c1c2ccc(=O)cc-2oc2cc(O)ccc12,61.2% (active)
25,CCOC(=O)/C(=N/Nc1ccccc1)C(C)=N,1.95% (inactive)
26,O=C(Nc1ccccc1-c1ccccc1)c1cccs1,-1.11% (inactive)

row,SMILES,inhibition
1,Clc1ccc(-c2csc(-c3cnccn3)n2)s1,-1.61% (inactive)
2,O=C(Nc1ccccc1)O/N=C1/CCCc2occc21,-1.78% (inactive)
3,NNC(=O)c1ccc(Cl)cc1Cl,15.5% (inactive)
4,O/N=C/c1sccc1Oc1ccccc1,5.19% (inactive)
5,CCCN(CCC)S(=O)(=O)c1ccc(C(=O)O/N=C(\C)c2ccccc2O)cc1,0.391% (inactive)
6,S=C(SCc1ncon1)N1CCSCC1,-2.3% (inactive)
7,Cc1nc2ccccn2c1C(=O)N/N=C/c1cn(-c2ccccc2)nc1-c1cccs1,1.07% (inactive)
8,CSc1nc(N)c2ccccc2n1,4.47% (inactive)
9,COc1cc(NC(=O)COc2cc(Cl)c(Cl)cc2Cl)cc(OC)c1OC,-4.1% (inactive)
10,O=C(Sc1ccccc1)c1ccc(C(F)(F)F)cc1,-0.43% (inactive)
11,CCOC(=O)c1c(C)nn(-c2ncccc2NC(=O)Nc2cccc(Cl)c2Cl)c1C,37.4% (active)
12,Cn1c(CN2C(=O)CSc3ccc(C(F)(F)F)cc32)nnc1SCC(=O)c1ccccc1,5.25% (inactive)
13,CCOC(=O)c1cc(C)nc(Sc2ccccc2NC(=O)Nc2ccc(Cl)cc2)c1C#N,25.2% (inactive)
14,Fc1cccc(Cl)c1CN1CCN(c2ncnc3scc(-c4cccs4)c23)CC1,-3.44% (inactive)
15,O=C1CC(c2ccccc2)C(=O)N1Cc1cccs1 (configuration not stated),-0.212% (inactive)
16,O=C(NCc1ccc2c(c1)OCO2)c1cccc2c1OCCCO2,-4.73% (inactive)
17,O=S(=O)(Nc1ccc2[nH]ccc2c1)c1cccs1,3.17% (inactive)
18,CSc1nccc(-c2ccc(S(=O)(=O)n3nc(C)c(Br)c3C)s2)n1,-1.68% (inactive)
19,N#C/C(=C\c1ccsc1Sc1ccc(Cl)cc1)S(=O)(=O)c1ccc(Cl)cc1,-9.13% (inactive)
20,CCCCCCCCc1ccc(C(=O)O)cc1,1.13% (inactive)
21,CCCCOC(=O)c1ccc(-c2ccccn2)s1,5.14% (inactive)
22,COC(=O)c1sccc1Oc1ccc(Cl)cc1[N+](=O)[O-],2.05% (inactive)
23,OC(CN1CCN(c2ccc(C(F)(F)F)cn2)CC1)c1ccc2c(c1)OCCO2 (configuration not stated),-3.57% (inactive)
24,COC(=O)c1cnc(Oc2ccc(N)cc2)cc1C(F)(F)F,0.526% (inactive)
25,Cc1cc2c(cn1)C(=O)c1ccccc1-2,4.96% (inactive)
26,CC(C)S(=O)(=O)/C(C#N)=C/c1ccccc1OC(F)(F)F,2.58% (inactive)

row,SMILES,inhibition
1,COc1ccccc1C1CCN(c2ccc([N+](=O)[O-])cn2)CC1,3.68% (inactive)
2,O=C(NCc1cccnc1)c1cnc2ccccc2n1,3.18% (inactive)
3,COc1c(Br)cc(C#N)cc1Br,7.88% (inactive)
4,CS(=O)(=NC(=O)c1cc2ccccc2o1)c1ccc(Cl)cc1 (configuration not stated),4.96% (inactive)
5,CSc1nc(N)nc2nc[nH]c12,-1.11% (inactive)
6,COc1cccc(NC(=S)NNC(=S)NC2CC3CCC2C3)c1 (configuration not stated),5.71% (inactive)
7,CSc1nc2c(c(/C=C/c3ccccc3)c1C#N)CCC2,0.0789% (inactive)
8,Cn1cc(Br)c(-c2cccc(NC(=O)c3ccccc3Cl)c2)n1,5.94% (inactive)
9,N#Cc1cccnc1NNC(=O)c1ccccc1C(=O)O,-1.06% (inactive)
10,CCOc1cc(-c2cccs2)nc(N)n1,0.0895% (inactive)
11,COC(=O)c1ccccc1NC(=O)c1ccc(Oc2cc(Cl)cc(Cl)c2)o1,-2.65% (inactive)
12,Clc1ccc(C2=NN(Cc3ccccc3)CC2)s1,2.04% (inactive)
13,O=C(O)/C=C/C(=O)Nc1ccc(NC(=O)c2ccccc2O)cc1,-5.93% (inactive)
14,COc1ccc(CCNCC(O)Cn2ccc3ccccc32)cc1OC (configuration not stated),-0.35% (inactive)
15,O=C(O)c1nccnc1C(=O)O,5.09% (inactive)
16,O=C(O)C1CC2CC1CCC2O (configuration not stated),4.17% (inactive)
17,O=C(O)CCc1cccnc1,5.03% (inactive)
18,N#Cc1nccnc1N1CCN(c2ccccc2)CC1,1.69% (inactive)
19,NC(=NC(=O)CCn1c(=O)oc2ccccc21)c1cc(Cl)cc(Cl)c1,-1.92% (inactive)
20,COCn1nnc2ccccc21,0.294% (inactive)
21,O=C(c1cc(-c2cccs2)on1)N1CCCCC1,-4.77% (inactive)
22,Nc1nc(C23CC4CC(CC(C4)C2)C3)cs1,8.45% (inactive)
23,Cc1nc(C(F)(F)F)ccc1C(=O)NC1CCCc2ccccc21 (configuration not stated),1.46% (inactive)
24,CC(=O)OC1=CCC2C3CC[C@@]4(C)CC(OC(C)=O)CCC4(C)C3C(OC(C)=O)CC12C (some centres not stated),-6.54% (inactive)
25,CCOC(=O)/C(C#N)=C/N/S(C)=N/N=C/c1ccc(N(C)C)cc1 (configuration not stated),4.21% (inactive)
26,CSc1ccc(C(F)(F)F)cc1C(=O)/C=C/N(C)C,-0.344% (inactive)

row,SMILES,inhibition
1,O=C(/C(=N\N=C\c1ccc2c(c1)OCO2)c1ccccc1)c1ccccc1,4.75% (inactive)
2,Cc1cc2nsnc2cc1Cl,0.257% (inactive)
3,O=C1Nc2ccccc2C12NNC(=S)NN2,65.2% (active)
4,CC(C)(C)c1cc(C(=O)N/N=C/c2ccc([N+](=O)[O-])s2)n[nH]1,4.23% (inactive)
5,NNC(=O)CSc1nnc(-c2ccccc2)n1-c1ccccc1,3.4% (inactive)
6,N#Cc1c(C(F)(F)F)cc(-c2cccs2)nc1N1CCCCC1,-3.16% (inactive)
7,O=S(=O)(NC1Cc2ccccc2C1)c1ccc(-c2csnn2)cc1,7.03% (inactive)
8,CCCc1c(C(=O)Nc2ccc(F)cc2)cnn1-c1ccccc1,3.87% (inactive)
9,COc1cccc(C(=O)c2sc3nsc(SCc4ccc(F)cc4)c3c2N)c1,-5.96% (inactive)
10,CCOC(=O)/C(C#N)=C/N=C(N/N=C/c1cccs1)SC,-1.55% (inactive)
11,Cc1nc(C)c(-c2ccnc(-c3ccc(Cl)cc3)n2)s1,4.12% (inactive)
12,CC(=O)Nc1cccc([N+](=O)[O-])c1,2.8% (inactive)
13,CN(C)/C=C1/C(=O)NN=C1CSc1ccc(Cl)cc1,4.88% (inactive)
14,Cc1c(-c2cnc(NC(=O)c3ccccc3)s2)sc2ccc(Cl)cc12,-9.03% (inactive)
15,Cc1cccc(Cl)c1NC(=S)NCCNC(=O)OC(C)(C)C,-2.72% (inactive)
16,O=S(=O)(Oc1cccc(C(F)(F)F)c1)c1cc(S(=O)(=O)c2ccccc2)cs1,-3.1% (inactive)
17,NC(=O)c1cccc2c1OCCO2,6.89% (inactive)
18,O=C(Nc1ccccc1)N1CCN(c2ncnc3sccc23)CC1,1.02% (inactive)
19,CSC(=Nc1ccccc1C(F)(F)F)N1CCCC1,-2.33% (inactive)
20,CCOC(=O)Cc1csc(NC(NC(=O)OCC)(C(F)(F)F)C(F)(F)F)n1,4.35% (inactive)
21,FC(F)(F)c1ccc(Cl)c(NC(=S)NN=C2CCCCCC2)c1,0.88% (inactive)
22,Cc1c(NC(=O)c2cccnc2)c(=O)n(-c2ccccc2)n1C,2.93% (inactive)
23,CCOC(=O)C1=C(C)NC(=O)NC1c1ccc(-c2cccc([N+](=O)[O-])c2)o1 (configuration not stated),-24.2% (inactive)
24,O=C(NC(=S)Nc1nc(-c2ccc(Cl)cc2)cs1)C1CC1,-13.9% (inactive)
